# Assay results: PubChem BioAssay (NCATS)
# Records with an inconclusive call do not appear. Calls of active or inactive are those of the source. The call rests on the fitted dose curve; in most records, active means well fitted inhibition curve with a large enough effect; inconclusive means small, poorly fitted or top-dose-only effect; inactive means no such curve, though single readings can be large or run the other way. Starred links: 1 amine or outer side, 2 acyl side, 3 side chain; linkers in the order of their positions; H or OH if unused. Positions of bridges follow the written chain, without caps; N, C: chain ends. Non-standard residues stand in square brackets, D forms with d. Residues, ends and D or L forms follow the SMILES beside them. Chains are numbered I, II in the order given. Actinocin(9to1) = Cc1c2oc3c(C)ccc(C(=O)[*:1])c3nc-2c(C(=O)[*:2])c(N)c1=O; NMeV = CN[CH](C(=O)O)C(C)C; Sar = CNCC(=O)O
# Test: qHTS Screen of the MIPE 4.0 Collection Against Ewings Sarcoma (EW8) (AID 1259255); further: nearly all actives have a fitted effect of over 35% in size
# Settings: EW8 Ewing sarcoma viability, CellTiter-Glo, 48 h; series mostly up to 45.8 µM
# How it was run: (§1)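 Cells plated in serum-containing RPMI (5% FBS) and treated with compound dilutions for 48 h. Readout luminescent viability; normalization relied on vehicle (no inhibition) and media-only columns (full inhibition).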
# Potency means the concentration at half of the fitted maximal effect.
row,Compound,Potency
1,C[C@H]1C[C@H]2[C@@H]3CCC4=CC(=O)C=C[C@]4(C)[C@@H]3C(=O)C[C@]2(C)[C@@]1(O)C(=O)CO,inactive
2,CC(=CC(=O)Nc1ccccc1C(=O)O)c1ccc2ccccc2c1,10.5 µM (active)
3,C[C@H](NC(=O)[C@@H](O)c1cc(F)cc(F)c1)C(=O)N[C@@H]1C(=O)N(C)c2ccccc2-c2ccccc21,inactive
4,O=C1NCCc2[nH]c(-c3ccncc3)cc21,3.32 µM (active)
5,Cc1noc(-c2ccc(CSCCC(=O)O)cc2)c1NC(=O)OC(C)c1ccccc1Cl (configuration not stated),inactive
6,CC[C@H]1OC(=O)[C@H](C)[C@@H](O[C@H]2C[C@@](C)(OC)[C@@H](O)[C@H](C)O2)[C@H](C)[C@@H](O[C@@H]2O[C@H](C)C[C@H](N(C)C)[C@@H]2O)[C@](C)(OC)C[C@@H](C)C(=O)[C@H](C)[C@@H](O)[C@]1(C)O,inactive
7,CC(=O)SCC(Cc1ccccc1)C(=O)NCC(=O)OCc1ccccc1 (configuration not stated),1.05 µM (active)
8,COc1cccc2c1C(=O)c1c(O)c3c(c(O)c1C2=O)C[C@@](O)(C(=O)CO)C[C@@H]3O[C@H]1C[C@H](N)[C@@H](O)[C@H](C)O1,0.0296 µM (active)
9,CC(C)Oc1ccc(C(=O)N[C@H](CNC(=O)CN(C)C)Cc2ccc(-c3cn4cccc([C@H](C)O)c4n3)cc2)cc1Cl,0.235 µM (active)
10,N#Cc1cc(NC(=O)Nc2nnc(-c3ccncc3)s2)ccc1-c1cn[nH]c1,inactive

# Test: qHTS Screen of the MIPE 4.0 Collection Against Ewings Sarcoma (TC32) (AID 1259256); further: nearly all actives have a fitted effect of over 45% in size
# Settings: TC32 Ewing sarcoma viability, CellTiter-Glo, 48 h; series mostly up to 45.8 µM
# How it was run: as §1
row,Compound,Potency
1,CCCCCCCCCCCCCCCC(=O)OC[C@@H](NC(=O)C(Cl)Cl)[C@H](O)c1ccc([N+](=O)[O-])cc1,inactive
2,Cn1cc(C[C@@H](N)C(=O)O)c2ccccc21,inactive
3,Cc1cc(-c2nnc3n2CCCCC3)c(C)n1-c1ccccc1,18.7 µM (active)
4,O=[N+]([O-])c1cn2c(n1)OC[C@@H](OCc1ccc(OC(F)(F)F)cc1)C2,8.33 µM (active)
5,N[C@H]1CN(c2c(F)cc3c(=O)c(C(=O)O)cn(C4C[C@@H]4F)c3c2Cl)CC12CC2 (some centres not stated),0.0033 µM (active)
6,C[C@@H](Cc1cc2c(c(C(N)=O)c1)N(CCCO)CC2)NCCOc1ccccc1OCC(F)(F)F,inactive
7,C[C@H]1COc2c(N3CCN(C)CC3)c(F)cc3c(=O)c(C(=O)O)cn1c23,inactive
8,C=CCNC1=C2C[C@@H](C)C[C@H](OC)[C@@H](O)[C@@H](C)C=C(C)[C@H](OC(N)=O)[C@@H](OC)C=CC=C(C)C(=O)NC(=CC1=O)C2=O,0.372 µM (active)
9,CCNC(=O)c1cc2c(-c3cc(OCCN4CCCC4)c(Cl)cc3Cl)nc(N)nc2s1,0.59 µM (active)
10,COC(=O)[C@H](CCCN=C(N)N)NS(=O)(=O)c1ccc(C)cc1,inactive
11,CCCNS(=O)(=O)Nc1ncnc(OCCOc2ncc(Br)cn2)c1-c1ccc(Br)cc1,inactive
12,Cn1cc(C=CC(=O)c2cccc(F)c2)cc1C=CC(=O)NO,20.9 µM (active)
13,C[C@@H]1CC[C@@]2(OC1)OC1CC3C4CC=C5CC(O)CCC5(C)C4CCC3(C)C1[C@@H]2C (some centres not stated),inactive
14,CCN1CCN(C(=O)N[C@H](C(=O)N[C@@H]2C(=O)N3C(C(=O)O)=C(CSc4nnnn4C)CS[C@@H]23)c2ccc(O)cc2)C(=O)C1=O,inactive
15,Cn1c(Nc2ccc(C(F)(F)F)cc2)nc2cc(Oc3ccnc(-c4ncc(C(F)(F)F)[nH]4)c3)ccc21,2.09 µM (active)
16,CC(C)(O)[C@H]1CC[C@@](C)([C@H]2[C@@H](O)C[C@@]3(C)[C@@H]4C[C@H](O[C@@H]5O[C@H](CO)[C@@H](O)[C@H](O)[C@@H]5O)[C@H]5C(C)(C)[C@@H](O[C@@H]6OC[C@@H](O)[C@H](O)[C@@H]6O)CC[C@@]56C[C@@]46CC[C@]23C)O1,inactive
17,CC(=O)O[C@H]1C[C@@H]2CC[C@H]3[C@H]4C[C@H]([N+]5(C)CCCCC5)[C@@H](OC(C)=O)[C@@]4(C)CC[C@@H]3[C@@]2(C)C[C@H]1[N+]1(C)CCCCC1,2.35 µM (active)
18,Nc1nc(=O)n([C@H]2C[C@H](O)[C@@H](CO)O2)cc1F,0.0296 µM (active)
19,O=C(O)CCCCC(CCSCc1ccccc1)SCc1ccccc1 (configuration not stated),inactive

row,Compound,Potency
1,OCCNC1CCCc2c1[nH]c1ccc(-c3ccccc3)cc21 (configuration not stated),18.7 µM (active)
2,C=C1C(=O)O[C@H]2[C@@H]1CCC(C)=CCC[C@@]1(C)O[C@@H]21,9.35 µM (active)
3,CCCNC(=O)[C@H]1O[C@H]1C(=O)N[C@H](C(=O)N1CCC[C@@H]1C(=O)OC)C(C)CC (some centres not stated),5.26 µM (active)
4,CC(C)(O)Cn1c(NC(=O)c2ccc(-c3cn[nH]c3)s2)nc2cc(CN3CCOCC3)ccc21,3.32 µM (active)
5,CC[C@H](CC[C@@H](C)[C@H]1CC[C@H]2[C@@H]3CC=C4C[C@@H](O)CC[C@]4(C)[C@@H]3CC[C@]12C)C(C)C,inactive
6,Nc1ccc(C(=O)Nc2cccc(-c3nc(N4CCOCC4)c4oc5ncccc5c4n3)c2)cn1,16.6 µM (active)
7,CC(=O)OCC(=O)[C@@]12N=C(C)O[C@H]1C[C@H]1[C@@H]3CCC4=CC(=O)C=C[C@]4(C)[C@@H]3[C@@H](O)C[C@@]12C,inactive
8,COC(=O)[C@@H]1[C@H]2C[C@@H]3c4[nH]c5ccccc5c4CCN3C[C@@H]2CC[C@@H]1O,inactive
9,"Cc1c2oc3c(C)ccc(C(=O)NC4C(=O)NC(C(C)C)C(=O)N5CCCC5C(=O)N(C)CC(=O)N(C)C(C(C)C)C(=O)OC4C)c3nc-2c(C(=O)NC2C(=O)NC(C(C)C)C(=O)N3CCCC3C(=O)N(C)CC(=O)N(C)C(C(C)C)C(=O)OC2C)c(N)c1=O (configuration not stated) (I: TVP[Sar][NMeV] / II: TVP[Sar][NMeV]; ester I:1-I:C, II:1-II:C; linker I:N-II:N via Actinocin(9to1); configuration not given here)",inactive
10,C[C@H]1C[C@H]2[C@@H]3CCC4=CC(=O)C=C[C@]4(C)[C@@H]3C(=O)C[C@]2(C)[C@@]1(O)C(=O)CO,inactive
11,CC(=CC(=O)Nc1ccccc1C(=O)O)c1ccc2ccccc2c1,9.35 µM (active)
12,O=C1NCCc2[nH]c(-c3ccncc3)cc21,5.26 µM (active)
13,Cc1noc(-c2ccc(CSCCC(=O)O)cc2)c1NC(=O)OC(C)c1ccccc1Cl (configuration not stated),inactive
14,CC[C@H]1OC(=O)[C@H](C)[C@@H](O[C@H]2C[C@@](C)(OC)[C@@H](O)[C@H](C)O2)[C@H](C)[C@@H](O[C@@H]2O[C@H](C)C[C@H](N(C)C)[C@@H]2O)[C@](C)(OC)C[C@@H](C)C(=O)[C@H](C)[C@@H](O)[C@]1(C)O,inactive
15,CC(=O)SCC(Cc1ccccc1)C(=O)NCC(=O)OCc1ccccc1 (configuration not stated),0.743 µM (active)
16,COc1cccc2c1C(=O)c1c(O)c3c(c(O)c1C2=O)C[C@@](O)(C(=O)CO)C[C@@H]3O[C@H]1C[C@H](N)[C@@H](O)[C@H](C)O1,0.0042 µM (active)
17,CC(C)Oc1ccc(C(=O)N[C@H](CNC(=O)CN(C)C)Cc2ccc(-c3cn4cccc([C@H](C)O)c4n3)cc2)cc1Cl,0.0042 µM (active)
18,N#Cc1cc(NC(=O)Nc2nnc(-c3ccncc3)s2)ccc1-c1cn[nH]c1,inactive
